Source: the supplement of paper PMC10849652
About 7,900 targets were measured; listed, in parts, are those with a hit and a random draw of the rest. About 0.6% of all pairs of compound and target were hits.

Columns and labels:
Assay in all cases: log2 fold change, soluble protein after heating vs DMSO (PISA); higher = thermal stabilisation; K562 cells, 10 uM, 30 min; active = over 0.2 and 3.5 SD of the protein, either way, in both replicates (recomputed)
[1] = compound: C#Cc1cccc(Nc2ncnc3cc(OCCOC)c(OCCOC)cc23)c1 [erlotinib]
In short: (§1)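 K562 cells at 2×10^6 cells/mL were treated with 10 μM compound for 30 min. Aliquots were heated for 3 min across 48°C-58°C, pooled, and extracted in PBS with 0.5% NP-40 at 4°C; soluble protein was the supernatant after 21,000xg for 90 min. Soluble protein was quantified by TMTpro 16plex LC-MS/MS with channel sums equalised, and reported as log2 fold change in thermal stability against DMSO controls, with values from duplicates.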

[2] = compound: C/C(=N\NC(=O)C1=CC(=CC=C1)S(=O)(=O)N2CCOCC2)/C3=C(C=CC(=C3)Cl)O
In short: as §1

[3] = compound: C1=CC(=C(C=C1Cl)C2=NC3=NC=CN=C3C(=N2)NC4=CC=NC=C4)F
In short: as §1

[4] = compound: C1=CC(=CC=C1C2=NC3=C(N2)C=C(C=C3)C(=O)N)OC4=CC=C(C=C4)Cl
In short: as §1

[5] = compound: C1=CC2=C(C=CC(=C2)/C=C\3/C(=O)NC(=NCC4=CC=CS4)S3)N=C1
In short: as §1

[6] = compound: C1=CC2=NC=CN=C2C=C1/C=C/3\C(=O)NC(=O)S3
In short: as §1

[7] = compound: C1=CC=C(C=C1)C2=NC(=C(N2)C3=CC=NC=C3)C4=CC(=C(C=C4)Cl)O
In short: as §1

[8] = compound: C1=CC=C2C(=C1)C3=NNC4=CC=CC(=C43)C2=O
In short: as §1

[9] = compound: C1CCN(C1)C(=O)NC2=CC=CC(=C2)NC3=NC=C(C(=N3)NCCC4=CN=CN4)Br
In short: as §1

[10] = compound: C1CN(CCC1(CC2=CC=C(C=C2)Cl)N)C3=NC=NC4=C3C=CN4
In short: as §1

[11] = compound: C1COCCN1CCN2C3=CC=CC=C3N=C2NC(=O)C4=CC(=CC=C4)[N+](=O)[O-] [IRAK-1-4 Inhibitor I]
In short: as §1

[12] = compound: C=CC(=O)N1CCC[C@@H](n2nc(-c3ccc(Oc4ccccc4)cc3)c3c(N)ncnc32)C1 [ibrutinib]
In short: as §1

[13] = compound: CC(=O)c1cnc2ccc(-c3cc(Cl)c(O)c(Cl)c3)nc2c1N[C@H]1CC[C@H](CN(C)C)CC1
In short: as §1

[14] = compound: CC(C)(C)Cn1c(N)nc2ccc(-c3[nH]c(C(C)(C)C)nc3-c3ccc(F)cc3)nc21 [ralimetinib]
In short: as §1

[15] = compound: CC(C)(O)CC(=O)NCCn1ccc2ncnc(Nc3ccc(Oc4cccc(C(F)(F)F)c4)c(Cl)c3)c21
In short: as §1

[16] = compound: CC(C)C1=C2N=C(C=C(N2N=C1)NCC3=CC=CC=C3)NCCCCCCN
In short: as §1

[17] = compound: CC(C)C[C@@H](C=O)NC(=O)[C@H](CC(C)C)NC(=O)[C@H](CC(C)C)NC(=O)OCc1ccccc1
In short: as §1

[18] = compound: CC(C)N(C[C@H]1O[C@@H](n2cnc3c(N)ncnc32)[C@H](O)[C@@H]1O)[C@H]1C[C@@H](CCc2nc3cc(C(C)(C)C)ccc3[nH]2)C1 [pinometostat]
In short: as §1

[19] = compound: CC1=C(C(CC(=O)N1)C2=CC=C(C=C2)C(F)(F)F)C(=O)NC3=C(C=C4C(=C3)C=NN4)F
In short: as §1

[20] = compound: CC1=C(C2=C(C=C1)C(=O)C3=CC=CC=C3N2CCCN)C
In short: as §1

Measured: log2 fold change

RPP14 (UniProt O95059)
UniProt O95059, sequence (O95059 whole entry, looked up): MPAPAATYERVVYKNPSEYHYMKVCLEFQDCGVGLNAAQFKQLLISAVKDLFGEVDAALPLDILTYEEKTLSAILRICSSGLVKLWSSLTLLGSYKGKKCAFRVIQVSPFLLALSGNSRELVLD
inactive: [1] -0.047 | [2] 0.09 | [3] -0.077 | [4] 0.059 | [5] -0.046 | [6] -0.023 | [7] 0.012 | [8] -0.022 | [9] -0.017 | [10] 0.021 | [11] -0.035 | [12] 0.073 | [13] -0.021 | [14] 0.009 | [15] 0.051 | [16] -0.021 | [17] 0 | [18] 0.021 | [19] 0.041 | [20] -0.04

SCYL3 isoform 2 (UniProt Q8IZE3)
inactive: [1] 0.046 | [2] 0.055 | [3] 0.07 | [4] -0.05 | [5] 0.068 | [6] -0.024 | [7] 0.058 | [8] 0.014 | [9] 0.093 | [10] 0.123 | [11] 0.087 | [12] 0.02 | [13] -0.002 | [14] -0.043 | [15] -0.063 | [16] -0.052 | [17] -0.002 | [18] 0.054 | [19] 0.013 | [20] -0.146

RHOA (UniProt P61586)
UniProt P61586, sequence (P61586 whole entry, looked up): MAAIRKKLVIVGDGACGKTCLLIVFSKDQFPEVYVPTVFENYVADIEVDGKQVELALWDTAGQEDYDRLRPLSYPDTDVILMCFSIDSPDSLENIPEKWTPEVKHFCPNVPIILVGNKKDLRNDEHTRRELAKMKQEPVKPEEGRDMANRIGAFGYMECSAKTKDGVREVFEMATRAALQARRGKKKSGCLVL
inactive: [1] 0.028 | [2] -0.029 | [3] 0.012 | [4] -0.052 | [5] -0.094 | [6] -0.161 | [7] 0.114 | [8] 0.018 | [9] -0.05 | [10] 0.01 | [11] 0.108 | [12] -0.015 | [13] 0.047 | [14] 0.251 | [15] -0.034 | [16] 0.063 | [17] -0.07 | [18] -0.023 | [19] 0.002 | [20] -0.007

ROCK1 (UniProt Q13464)
UniProt Q13464, sequence (Q13464 whole entry, looked up): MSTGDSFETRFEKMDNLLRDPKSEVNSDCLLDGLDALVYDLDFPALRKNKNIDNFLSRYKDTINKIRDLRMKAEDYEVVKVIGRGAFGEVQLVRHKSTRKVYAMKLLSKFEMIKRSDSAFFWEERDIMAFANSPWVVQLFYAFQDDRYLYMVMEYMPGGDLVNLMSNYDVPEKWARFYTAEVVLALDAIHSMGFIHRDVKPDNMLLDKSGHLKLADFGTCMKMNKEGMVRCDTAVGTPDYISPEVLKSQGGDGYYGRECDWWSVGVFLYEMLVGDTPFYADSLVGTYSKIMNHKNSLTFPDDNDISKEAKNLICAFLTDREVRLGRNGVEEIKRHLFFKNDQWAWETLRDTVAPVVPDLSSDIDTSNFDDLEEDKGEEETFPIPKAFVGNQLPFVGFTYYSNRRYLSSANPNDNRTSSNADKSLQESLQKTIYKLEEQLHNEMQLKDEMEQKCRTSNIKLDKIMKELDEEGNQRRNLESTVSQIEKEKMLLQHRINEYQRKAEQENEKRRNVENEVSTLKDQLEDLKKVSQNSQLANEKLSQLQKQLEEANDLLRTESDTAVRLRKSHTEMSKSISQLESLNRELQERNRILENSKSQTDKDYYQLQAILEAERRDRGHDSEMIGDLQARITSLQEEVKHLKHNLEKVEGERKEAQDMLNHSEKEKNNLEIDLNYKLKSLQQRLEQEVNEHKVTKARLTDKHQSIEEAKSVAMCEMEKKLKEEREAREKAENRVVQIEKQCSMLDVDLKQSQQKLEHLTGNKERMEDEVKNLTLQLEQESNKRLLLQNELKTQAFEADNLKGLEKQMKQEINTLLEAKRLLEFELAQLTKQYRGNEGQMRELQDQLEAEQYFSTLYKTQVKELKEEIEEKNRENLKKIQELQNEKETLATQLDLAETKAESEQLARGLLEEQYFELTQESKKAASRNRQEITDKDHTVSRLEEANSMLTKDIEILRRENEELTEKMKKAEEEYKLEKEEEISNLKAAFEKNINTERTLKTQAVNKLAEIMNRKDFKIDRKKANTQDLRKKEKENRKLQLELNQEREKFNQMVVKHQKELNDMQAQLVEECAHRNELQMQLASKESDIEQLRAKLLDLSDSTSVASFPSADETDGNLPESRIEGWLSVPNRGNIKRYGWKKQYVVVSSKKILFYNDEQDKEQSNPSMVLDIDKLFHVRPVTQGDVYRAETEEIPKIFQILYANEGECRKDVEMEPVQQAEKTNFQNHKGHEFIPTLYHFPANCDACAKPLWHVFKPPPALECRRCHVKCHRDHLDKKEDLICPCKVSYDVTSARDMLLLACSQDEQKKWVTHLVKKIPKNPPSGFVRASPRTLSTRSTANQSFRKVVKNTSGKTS
inactive: [1] 0.049 | [2] -0.025 | [3] 0.042 | [4] -0.007 | [5] 0.199 | [6] 0.027 | [7] -0.007 | [8] -0.018 | [9] 0.032 | [10] 0.205 | [11] -0.019 | [12] 0.013 | [13] 0.015 | [14] 0.031 | [15] -0.079 | [16] -0.026 | [17] 0.012 | [18] 0.027 | [20] -0.013
active: [19] 0.249

RBM25 (UniProt P49756)
inactive: [1] 0.142 | [2] -0.037 | [3] -0.039 | [4] -0.025 | [5] -0.014 | [6] 0.055 | [7] -0.012 | [8] -0.008 | [9] -0.076 | [10] -0.137 | [11] 0.031 | [12] 0.01 | [13] -0.032 | [14] 0.102 | [15] -0.044 | [16] 0.026 | [17] 0.057 | [18] -0.039 | [19] -0.001 | [20] 0.042

RPA3 (UniProt P35244)
UniProt P35244, sequence (P35244 whole entry, looked up): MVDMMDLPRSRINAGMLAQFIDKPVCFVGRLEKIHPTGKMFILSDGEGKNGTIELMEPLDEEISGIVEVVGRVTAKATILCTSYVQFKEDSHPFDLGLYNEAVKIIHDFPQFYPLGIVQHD
inactive: [1] -0.007 | [2] 0.156 | [3] 0.084 | [4] 0.008 | [5] -0.058 | [6] -0.007 | [7] 0.115 | [8] 0.032 | [9] -0.128 | [10] -0.027 | [11] 0.02 | [12] 0.029 | [13] 0.016 | [14] 0.038 | [15] -0.097 | [16] -0.025 | [17] -0.137 | [18] 0.016 | [19] 0.063 | [20] 0.129

RPS19 (UniProt P39019)
inactive: [1] -0.141 | [2] -0.102 | [3] -0.274 | [4] 0.057 | [5] -0.082 | [6] -0.044 | [7] -0.026 | [8] -0.015 | [9] 0.094 | [10] -0.145 | [11] -0.085 | [12] 0.052 | [13] 0.05 | [14] 0.064 | [15] 0.03 | [16] -0.025 | [17] 0.039 | [18] 0.084 | [19] 0.026
active: [20] -0.523

RBM48 isoform 2 (UniProt Q5RL73)
UniProt Q5RL73, sequence (Q5RL73 whole entry, looked up): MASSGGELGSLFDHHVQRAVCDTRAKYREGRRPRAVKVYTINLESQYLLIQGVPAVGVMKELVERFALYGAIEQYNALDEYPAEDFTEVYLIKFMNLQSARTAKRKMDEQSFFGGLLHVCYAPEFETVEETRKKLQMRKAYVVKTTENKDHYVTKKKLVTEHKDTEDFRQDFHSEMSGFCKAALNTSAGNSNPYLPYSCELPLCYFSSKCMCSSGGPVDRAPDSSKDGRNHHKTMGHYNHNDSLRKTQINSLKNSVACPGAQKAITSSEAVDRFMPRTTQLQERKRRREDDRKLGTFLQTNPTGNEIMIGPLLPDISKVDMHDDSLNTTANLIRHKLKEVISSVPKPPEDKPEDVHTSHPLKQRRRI
inactive: [1] -0.048 | [2] 0.017 | [3] -0.065 | [4] -0.026 | [5] 0.053 | [6] 0.055 | [7] -0.144 | [8] 0.042 | [9] 0.118 | [10] -0.115 | [11] 0.15 | [12] 0.051 | [13] -0.018 | [14] 0.004 | [15] 0.004 | [16] 0.156 | [17] -0.301 | [18] 0.068 | [19] -0.099 | [20] -0.151

SLC1A5 (UniProt Q15758)
UniProt Q15758, sequence (Q15758 whole entry, looked up): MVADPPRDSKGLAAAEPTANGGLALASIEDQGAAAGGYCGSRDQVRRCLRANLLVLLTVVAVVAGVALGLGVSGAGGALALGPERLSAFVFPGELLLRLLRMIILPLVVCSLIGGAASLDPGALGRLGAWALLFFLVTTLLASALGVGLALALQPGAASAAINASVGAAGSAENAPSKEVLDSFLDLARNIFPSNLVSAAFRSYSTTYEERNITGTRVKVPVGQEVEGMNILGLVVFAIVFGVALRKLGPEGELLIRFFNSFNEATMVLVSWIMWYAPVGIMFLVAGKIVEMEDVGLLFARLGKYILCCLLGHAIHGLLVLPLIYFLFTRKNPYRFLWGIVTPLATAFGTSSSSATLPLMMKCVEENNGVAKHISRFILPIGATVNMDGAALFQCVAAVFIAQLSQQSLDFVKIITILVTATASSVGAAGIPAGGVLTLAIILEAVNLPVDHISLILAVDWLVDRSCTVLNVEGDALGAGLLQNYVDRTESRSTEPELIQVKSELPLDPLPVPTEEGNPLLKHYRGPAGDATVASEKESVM
inactive: [1] -0.001 | [2] 0.003 | [3] 0.043 | [4] 0.002 | [5] -0.051 | [6] 0.006 | [7] 0.075 | [8] -0.046 | [9] -0.052 | [10] 0.089 | [11] 0.035 | [12] 0.028 | [13] 0.013 | [14] 0.046 | [15] -0.002 | [16] 0.23 | [17] -0.052 | [18] -0.034 | [19] -0.012 | [20] -0.014

RPS9 (UniProt P46781)
inactive: [1] -0.099 | [2] -0.05 | [3] -0.384 | [4] 0.024 | [5] -0.069 | [6] -0.011 | [7] 0.047 | [8] 0.002 | [9] 0.102 | [10] -0.172 | [11] -0.1 | [12] -0.025 | [13] 0.108 | [14] 0.125 | [15] 0.047 | [16] -0.025 | [17] 0 | [18] 0.206 | [19] 0.005
active: [20] -0.585

RAB3IL1 (UniProt E9PK89)
inactive: [1] -0.238 | [2] -0.055 | [3] 0.116 | [4] -0.001 | [5] 0.058 | [6] 0.104 | [7] -0.028 | [8] 0.197 | [9] -0.162 | [10] 0.004 | [11] -0.012 | [12] -0.021 | [13] -0.006 | [14] -0.018 | [15] -0.127 | [16] -0.032 | [17] 0.006 | [18] 0.017 | [19] 0.08 | [20] -0.005

SEH1L isoform 1 (UniProt Q96EE3)
UniProt Q96EE3, sequence (Q96EE3 whole entry, looked up): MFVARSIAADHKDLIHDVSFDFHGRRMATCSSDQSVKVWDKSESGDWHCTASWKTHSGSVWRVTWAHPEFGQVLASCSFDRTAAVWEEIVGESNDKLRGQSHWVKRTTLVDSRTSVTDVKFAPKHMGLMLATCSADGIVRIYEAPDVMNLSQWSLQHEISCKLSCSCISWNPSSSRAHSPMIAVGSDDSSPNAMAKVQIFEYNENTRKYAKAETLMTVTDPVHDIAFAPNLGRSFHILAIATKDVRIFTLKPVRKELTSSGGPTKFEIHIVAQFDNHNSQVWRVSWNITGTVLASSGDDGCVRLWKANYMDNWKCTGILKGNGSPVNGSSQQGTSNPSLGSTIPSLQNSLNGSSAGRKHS
inactive: [1] 0.018 | [2] 0.073 | [3] 0.012 | [4] 0.043 | [5] 0.049 | [6] 0.064 | [7] 0 | [8] -0.06 | [9] -0.02 | [10] 0.035 | [11] 0.028 | [12] -0.021 | [13] -0.056 | [14] -0.014 | [15] 0.03 | [16] -0.019 | [17] -0.026 | [18] 0.011 | [19] 0.039 | [20] 0

RBM17 (UniProt Q96I25)
UniProt Q96I25, sequence (Q96I25 whole entry, looked up): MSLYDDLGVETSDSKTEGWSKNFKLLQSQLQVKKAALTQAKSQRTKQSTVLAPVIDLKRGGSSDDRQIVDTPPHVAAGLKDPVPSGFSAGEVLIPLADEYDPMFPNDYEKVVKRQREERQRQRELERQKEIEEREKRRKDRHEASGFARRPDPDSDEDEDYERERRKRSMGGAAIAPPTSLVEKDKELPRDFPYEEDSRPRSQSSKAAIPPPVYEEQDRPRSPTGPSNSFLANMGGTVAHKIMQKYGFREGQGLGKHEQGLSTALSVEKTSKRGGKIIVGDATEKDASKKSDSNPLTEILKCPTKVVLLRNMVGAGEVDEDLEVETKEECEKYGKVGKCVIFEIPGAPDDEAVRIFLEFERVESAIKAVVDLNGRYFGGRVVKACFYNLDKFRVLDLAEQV
inactive: [1] 0.039 | [2] 0.044 | [3] 0.015 | [4] -0.023 | [5] -0.085 | [6] -0.029 | [7] 0.1 | [8] 0.011 | [9] -0.08 | [10] -0.16 | [11] -0.037 | [12] 0.114 | [13] -0.179 | [14] 0.158 | [15] -0.077 | [16] -0.053 | [17] 0.029 | [18] 0.11 | [19] -0.005 | [20] 0.012

RPS5 (UniProt P46782)
inactive: [1] -0.149 | [2] -0.087 | [3] -0.193 | [4] 0.038 | [5] -0.047 | [6] -0.045 | [7] -0.003 | [8] 0.008 | [9] 0.022 | [10] -0.125 | [11] -0.137 | [12] 0.045 | [13] 0.083 | [14] 0.103 | [15] 0 | [16] -0.015 | [17] -0.019 | [18] 0.091 | [19] 0.034
active: [20] -0.551

RALY (UniProt Q9UKM9)
UniProt Q9UKM9, sequence (Q9UKM9 whole entry, looked up): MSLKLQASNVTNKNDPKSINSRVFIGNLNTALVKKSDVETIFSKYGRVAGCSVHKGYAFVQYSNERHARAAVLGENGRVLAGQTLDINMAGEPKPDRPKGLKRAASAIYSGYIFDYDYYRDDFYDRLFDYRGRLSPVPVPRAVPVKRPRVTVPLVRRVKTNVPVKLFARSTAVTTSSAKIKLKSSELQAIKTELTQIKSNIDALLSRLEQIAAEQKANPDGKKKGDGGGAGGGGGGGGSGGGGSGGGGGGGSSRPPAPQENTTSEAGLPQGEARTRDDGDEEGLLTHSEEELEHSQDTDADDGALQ
inactive: [1] 0.018 | [2] -0.072 | [3] -0.541 | [4] 0.189 | [5] -0.144 | [6] 0.154 | [7] -0.11 | [8] 0.038 | [9] 0.008 | [10] -0.22 | [11] -0.315 | [12] 0.001 | [13] -0.21 | [14] -0.029 | [15] 0.055 | [16] -0.101 | [17] 0.083 | [18] 0.129 | [19] 0.068 | [20] -0.311

SENP6 (UniProt Q9GZR1)
UniProt Q9GZR1, sequence (Q9GZR1 whole entry, looked up): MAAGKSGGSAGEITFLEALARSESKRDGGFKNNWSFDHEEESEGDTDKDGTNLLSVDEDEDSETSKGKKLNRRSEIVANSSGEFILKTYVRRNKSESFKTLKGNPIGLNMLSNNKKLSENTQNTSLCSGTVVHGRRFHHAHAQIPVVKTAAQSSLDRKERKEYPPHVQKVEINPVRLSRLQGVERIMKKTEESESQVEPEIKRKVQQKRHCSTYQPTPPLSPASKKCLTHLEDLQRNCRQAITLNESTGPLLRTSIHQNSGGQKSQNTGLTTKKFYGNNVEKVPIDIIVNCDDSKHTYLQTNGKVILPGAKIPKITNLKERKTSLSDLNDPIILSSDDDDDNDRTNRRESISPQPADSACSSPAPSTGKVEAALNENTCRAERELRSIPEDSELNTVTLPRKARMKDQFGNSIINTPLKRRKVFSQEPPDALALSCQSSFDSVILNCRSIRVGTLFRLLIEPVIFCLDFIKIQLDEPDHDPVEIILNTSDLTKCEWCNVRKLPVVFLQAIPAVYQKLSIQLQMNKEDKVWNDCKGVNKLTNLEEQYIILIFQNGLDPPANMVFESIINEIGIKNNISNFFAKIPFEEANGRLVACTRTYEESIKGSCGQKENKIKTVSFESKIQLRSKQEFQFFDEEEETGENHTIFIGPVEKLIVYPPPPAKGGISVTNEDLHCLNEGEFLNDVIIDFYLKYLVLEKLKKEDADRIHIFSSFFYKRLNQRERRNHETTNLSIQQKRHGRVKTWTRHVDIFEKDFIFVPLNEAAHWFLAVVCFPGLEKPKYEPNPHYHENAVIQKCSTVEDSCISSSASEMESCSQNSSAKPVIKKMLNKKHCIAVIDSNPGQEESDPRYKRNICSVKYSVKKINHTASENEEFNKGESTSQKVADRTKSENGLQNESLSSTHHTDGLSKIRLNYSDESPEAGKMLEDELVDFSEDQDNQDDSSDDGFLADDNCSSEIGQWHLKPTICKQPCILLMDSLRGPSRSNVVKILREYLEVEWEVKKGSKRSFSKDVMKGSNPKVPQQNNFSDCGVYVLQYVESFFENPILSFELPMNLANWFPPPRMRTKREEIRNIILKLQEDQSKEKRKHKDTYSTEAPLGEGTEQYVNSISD
inactive: [1] 0.028 | [2] 0.033 | [4] -0.049 | [5] -0.029 | [6] 0.08 | [7] -0.011 | [8] -0.078 | [9] -0.061 | [10] 0.049 | [11] 0.005 | [12] -0.018 | [13] -0.063 | [14] -0.031 | [15] -0.058 | [16] 0.094 | [17] 0.043 | [18] 0.004 | [19] -0.028 | [20] 0.057
active: [3] 0.237
